The entries come from a sample that favours hits as a whole.
Pf Dd2 inh: inhibitors of Plasmodium falciparum Dd2 growth; P. falciparum Dd2 growth, SYBR Green, 72 h; Potency, µM (doses to about 28.9 µM), most hits filed as inhibitors; 4.3% of 120,000 active; active = well fitted inhibition curve with a large enough effect; note: nearly all actives have a fitted effect of over 65% in size
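Readout: SYBR Green fluorescence, 485 nm excitation, 535 nm emission, after ~16 h lysis at 37C. Before that, Dd2-infected red cells (2.5% hematocrit) grew 72 h with compound, 29 uM top final concentration.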
A number is an active result; i = inactive; [ ] = dose if it differs, or a comment.

SMILES	Pf Dd2 inh
Cc1noc(-c2cn(C3CCCN(C(=O)c4cccc(Br)c4)C3)nn2)n1 (configuration not stated)	i
Fc1ccc(-c2ccc3ncc(Nc4ccc(Cl)cn4)n3n2)cc1	i
Cc1ccc(C)c(S(=O)(=O)Nc2ccc3c(c2)CCCN3C(=O)c2cccs2)c1	i
Cc1c(C(=O)Nc2ccccc2Br)oc2ccc(S(=O)(=O)N3CCOCC3)cc12	i
CCn1cc(CN2CCC(N3C(=O)C4(CCCC4)C3c3ccccc3)CC2)cn1 (configuration not stated)	1.58µM
COc1ccc(CC(=O)Nc2c(C(=O)N3CCN(c4ccccc4F)CC3)oc3ccccc23)cc1OC	11.2µM
Cc1cc(CNC(=O)c2ccc(S(N)(=O)=O)cc2)c2[nH]c(C)c(C)c2c1	i
Cc1ccc(NC(=O)C2CCC(CNS(=O)(=O)c3cccc4nsnc34)CC2)c(Cl)c1 (configuration not stated)	i
CCc1cc(N2CCC3(CCCN(C)C3=O)C2)nc(N2CCCC2)n1 (configuration not stated)	i
O=C1NCCCCCCN(C(=O)c2cnccn2)[C@H]2C[C@H](c3nc(-c4cccnc4)no3)C[C@@H]12	i
COc1ccc(-c2cn3c(n2)sc2cc(C(=O)NCc4ccccc4OC)ccc23)cc1	i
Cc1cccc(CN2CCCCCCN(C)C(=O)[C@@H]3CCC[C@@H]32)c1	2.5µM
Cc1nc2nc(SCC(=O)NCCc3ccccc3)nn2c(C)c1Cc1c(F)cccc1Cl	i
O=S(=O)(NCc1nc2cccnc2n1Cc1ccccc1)c1ccc2c(c1)CCCC2	i
COCCN[C@H]1[C@@H]2OC[C@@H](O2)[C@@H](NCc2ccccn2)[C@@H]1O	i
COc1ccc(Cn2c3c(c(=O)n2Cc2ccccc2)CCN(C(=O)c2cocn2)C3)cc1	i
CCN1C(=O)C2CC3(CCN(S(=O)(=O)c4cn(C)cn4)CC3)CN2C1=O (configuration not stated)	i
Cc1ccc(Cl)cc1NC(=O)c1cc(S(=O)(=O)N2CCCCCC2)cn1C	i
O=C(c1ccccc1Cl)N1CCC2(CC1)Cc1ccccc1NC2=O	i
CCNc1nc(NC(C)(C)C)nc(Oc2ccc(=O)n(C)n2)n1	i
CCOc1cc(-c2ccc(OC(=O)c3ccccc3Cl)c(OC)c2)cc(=O)c2c(C)oc(C)c12	i
O=C(Cc1ccc(Cl)cc1)NC1CC(=O)N(c2ccc3c(c2)OCCO3)C1 (configuration not stated)	i
CCC(NCc1c(C(=O)N2CCCCCC2)nc2cc(C)ccn12)c1ccc(C)cc1 (configuration not stated)	10µM
Cc1ccccc1C(=O)NCc1ccnc2[nH]ccc12	i
O=C(Cn1ccn2nc(-c3ccc(F)cc3)c(CO)c2c1=O)N1CCN(c2ccccc2F)CC1	i
SMILES	Pf Dd2 inh
COc1ccc(-n2cc(C(=O)NCCc3ccc(C)cc3)c3ccccc3c2=O)cc1	i
O=C(Cc1cccnc1)N1CCC(N2CC(OCC3CC3)C23CCCCC3)CC1 (configuration not stated)	7.9µM
Cc1ccc(-n2c3c(cc(C(=O)Nc4cccc(Cl)c4)c2=O)C(=O)CC(C)(C)C3)cc1	i
CSCCC(=O)N1CCOC(Cc2cccc3ccccc23)C1 (configuration not stated)	i
Cc1cc(C)cc(N2CCN(Cc3cn(-c4ccccc4)nn3)CC2=O)c1	11.2µM
CN(C)c1ccc(C(CNS(=O)(=O)c2ccc(Cl)cc2)N2CCOCC2)cc1 (configuration not stated)	i
Nc1ncc(S(=O)(=O)NCc2ccccc2F)cn1	i
COc1cccc(NC(=O)Cn2nc3n(c2=O)CCCCC3)c1	i
CCc1ccc(S(=O)(=O)c2cn(C)c3cc(OC)c(OC)cc3c2=O)cc1	i
Cc1ccccc1NC(=O)c1c(C)oc2ccc(O)c(CN(C)Cc3ccccc3)c12	1.12µM
CCN(CC)Cc1cnc2c(C(=O)NC(C)CO)cnn2c1 (configuration not stated)	i
Cc1cccc(Nc2ncnc3onc(-c4ccc(Cl)cc4)c23)c1C	i
COc1ccccc1N1CCN([C@@H]2[C@H](O)[C@H](CO)O[C@@H]2CNC(=O)c2ccccc2)CC1	i
O=C(O)C1=NOC2CN(Cc3nc4ccccc4s3)CC12 (configuration not stated)	i
COC(=O)c1ccc2c(c1)sc(=NC(=O)c1ccc(S(=O)(=O)N3CCCCC3)cc1)n2C	i
O=C(NCc1ccc(Cl)cc1)C(=O)Nc1ccc(Br)cc1	i
COc1ccc(-n2nc(C(=O)N3CCN(c4ccccc4OC)CC3)c3c4ccccc4n(C)c3c2=O)cc1	i
CCOc1ccc(C2C(C(=O)Nc3ccccc3)=C(C)Nc3nc(-c4ccccc4Cl)nn32)cc1OC (configuration not stated)	8.91µM
Cc1ccc(NC(=O)CCN2C(=O)c3ccccc3Sc3ncccc32)cc1	i
CC[C@H]1CN(C(=O)Nc2cccc(C(F)(F)F)c2)CC[C@H]1CC(=O)NCc1ccc(F)cc1	i
Cc1c(Cl)cc(C(=O)N(C)CCC2CCOCC2)cc1Cl	i
O=C(NCc1ccncc1)c1ccc2nccn2c1	i
Fc1ccc(-c2ccc3ncc(Nc4ccccn4)n3n2)cc1	5.6µM
Cc1noc([C@@H](C)NC(=O)c2cccs2)c1C(=O)O	i
COC(=O)C1=C(C)NC(=O)NC1c1ccc(Cl)cc1 (configuration not stated)	i
SMILES	Pf Dd2 inh
Cc1nnc(-c2cc(Nc3cccc(N(C)C)c3)ccn2)n1C1CCCCC1	i
c1cnc(N2CCOCC2)c(OC2CCNC2)n1 (configuration not stated)	1.4µM
CCCN(CC1CCOC1)C(=O)Nc1c(C)cccc1C (configuration not stated)	i[5.79 µM]
COc1ccc(-n2nc(C(=O)N3CCN(c4ccc(F)cc4)CC3)c3c4ccccc4n(C)c3c2=O)cc1	i
C[S+](=O)([O-])c1ccc(-c2cc(-c3cccnc3)c3cncn3c2)cc1	i
O=C(NCCC1CCN(C(=O)Nc2ccc(F)cc2)CC1)c1ccccc1F	i
COc1ccc(-c2nn(C)c3sc(C(=O)NCCN(C)C)cc23)cc1OC	i
CC(C)(Oc1nn(CC2CCOCC2)c2ccccc12)C(=O)NCCc1cccnc1	i
Cc1ccccc1CCC1CCCN(C(=O)c2ccccc2-c2nn[nH]n2)C1 (configuration not stated)	i
CCc1cccc(NS(=O)(=O)c2ccc(-n3cccn3)cc2)c1	i
COCCn1c(C)cnc1C1CCN(C(=O)C2CCC2)C1 (configuration not stated)	i
O=C(C1CCCCCC1)N1CCC(n2cc(-c3ccsc3)nn2)CC1	i
O=C1CC(c2ccccc2)N(Cc2ccncc2)CCCN(CC2CCCCC2)CCN1 (configuration not stated)	3.2µM
Cc1ccccc1Cn1c(=O)n(Cc2ccco2)c(=O)c2oc3ccccc3c21	i
CN1CCC(O)(c2csc(CN3CC[C@@H](O)C3)n2)CC1	i
